The list is not random: actives were taken first. Their share in the collection is about 22%.
Pf growth 48h: inhibits P. falciparum growth in the first generation, 48 h; P. falciparum luciferase growth in erythrocytes, 48 h; AID 504832; Potency, µM (series often up to 28.7 µM), most hits filed as inhibitors; hit rate 5.9% among 310,000
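Parasite viability was followed by luminescence of a genomically integrated firefly luciferase. Cultures held 0.1% parasitemia at 2% hematocrit (final), incubated under 5% CO2 at 37 C.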
Shiga toxin inh: inhibitors of Shiga toxin in Vero cells. inhibition, % at 38.7 µM. Vero cells, Shiga toxin protein synthesis inhibition reporter. hit rate 9.2% among 290,000; in the data active = inhibition mostly above about 28%, no sharp cut-off; inactive = mostly below about 43%
Pf growth 96h: inhibits malaria parasite growth, 96 h; Potency, µM (titrated, usually from 28.7 µM), hits mostly inhibitors; P. falciparum luciferase reporter growth, 96 h; AID 504834; hit rate 6.9% among 320,000
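Cell-based qHTS: luciferase-tagged P. falciparum in erythrocytes (2% hematocrit, 0.05% parasitemia final) incubated with compounds for 96 hours, 37 C, 5% CO2; luciferase detection reagent then added and luminescence measured.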
LmPK inh: LmPK (Leishmania mexicana) enzyme inhibition. Q27686. purified LmPK, Kinase-Glo ATP luminescence, 1 h. Potency, µM (doses to about 57.5 µM), hits mostly inhibitors. hit rate 0.37% among 290,000. AID 1721
Target sequence (Q27686 whole entry, looked up): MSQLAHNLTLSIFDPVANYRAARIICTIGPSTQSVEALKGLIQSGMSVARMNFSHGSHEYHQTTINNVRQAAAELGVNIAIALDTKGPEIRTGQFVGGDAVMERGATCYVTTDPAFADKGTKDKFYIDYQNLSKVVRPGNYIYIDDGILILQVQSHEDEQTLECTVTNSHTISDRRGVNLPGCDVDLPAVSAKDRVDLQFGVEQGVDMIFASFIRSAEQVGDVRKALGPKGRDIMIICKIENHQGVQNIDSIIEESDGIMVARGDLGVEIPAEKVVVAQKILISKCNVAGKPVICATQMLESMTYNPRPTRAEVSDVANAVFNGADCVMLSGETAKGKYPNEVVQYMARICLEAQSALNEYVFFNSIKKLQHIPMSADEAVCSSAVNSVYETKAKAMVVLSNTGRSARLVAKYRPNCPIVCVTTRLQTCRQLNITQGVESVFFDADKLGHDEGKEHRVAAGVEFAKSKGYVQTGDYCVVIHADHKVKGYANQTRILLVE
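ATP generated from ADP (0.1 mM) and PEP (0.5 mM) by 0.1 nM LmPK over 1 h at room temperature (pH 7.2 imidazole buffer) was detected by coupled luciferase luminescence. Values were normalized to uninhibited and no-enzyme wells.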
Cycloheximide cs: affects cycloheximide protein synthesis inhibition readout, counter-screen. cell reporter, cycloheximide protein synthesis inhibition counterscreen. max response, %. hit rate 12% among 300,000. AID 2314; in the data active = max response mostly above about 13%, no sharp cut-off; inactive = mostly below about 14%; note: read at 38.3 µM for the half of the compounds with a filed dose
Of the large screens only hits and unclear results are named; the others gave an inactive call. Unless noted, calls come from the whole dose curve; as a rule, active = well fitted inhibition curve with a large enough effect; inconclusive = small, poorly fitted or top-dose-only effect, or another doubt; inactive = no such curve, though single readings can be large or run the other way.

CC(=O)C1C(c2ccc(F)cc2)C2C(C)=NN=C2CC1(C)O (stereo not given)	none
COc1ccccc1C(=O)NNC(=O)c1ccc(Br)o1	Shiga toxin inh 82.1, Cycloheximide cs 43.9
COc1ccccc1-n1c(SCC(=O)Nc2cc(C)on2)nc2c(c1=O)SCC2	Pf growth 48h inconclusive, Pf growth 96h inconclusive
O=C(NC1CCCC1)c1cc2nc(-c3ccccc3)cc(-c3ccccc3)n2n1	Pf growth 48h inconclusive, Pf growth 96h inconclusive
Cc1[nH]c(C)c(S(=O)(=O)N2CCN(c3ccccc3F)CC2)c1C(=O)N1CCCCC1	Pf growth 48h inconclusive
Cc1nc(C)c(-c2csc(Nc3ccc(N)cc3)n2)s1	Shiga toxin inh 68.7, Cycloheximide cs 34.7
CN(C)c1ccc(C(=O)Nc2ccc(S(=O)(=O)NC3=NCCCCC3)cc2)cc1	Pf growth 48h inconclusive, Pf growth 96h 12µM
N#CC12CCCCC1CC1CCCCC1(C#N)N2N (stereo not given)	Pf growth 48h 13.1µM, Pf growth 96h inconclusive
O=C(Nc1ccc2nc(-c3cccnc3)[nH]c2c1)c1ccco1	Pf growth 96h inconclusive
Cc1ccc(C)c(OCc2nc3ccc(S(=O)(=O)Nc4c(C)n(C)n(-c5ccccc5)c4=O)cc3[nH]2)c1	Pf growth 48h 12µM, Pf growth 96h 5.2µM
Cc1ccc(NC(=O)c2ccc(-n3cncn3)c([N+](=O)[O-])c2)cc1	Pf growth 48h inconclusive, Pf growth 96h inconclusive
O=C(NCc1ccc(F)cc1)c1ccccc1OCc1ccccc1	Pf growth 48h inconclusive, Pf growth 96h inconclusive
CCn1nc(C)c(CN2CCC(C(=O)Nc3cccc(-c4cccc(Cl)c4)c3)CC2)c1C	Pf growth 48h inconclusive
COc1ccc(NC(=O)c2cc3c([nH]c4ccccc43)c(C)n2)cc1	Pf growth 48h inconclusive, Pf growth 96h 9.3µM
O=C(Nc1ccc(F)cc1)c1oc2ccccc2c1NC(=O)C1CCCC1	Pf growth 48h inconclusive
Cc1ccc(C(=O)Nc2ccc3ccccc3n2)cc1	Shiga toxin inh 42.3, Cycloheximide cs 41.4
c1ccc(-c2nnc(-c3ccncc3)o2)cc1	LmPK inh inconclusive, Cycloheximide cs 40 (no result: Pf growth 48h)
COc1ccc(C(=O)NC(=S)Nc2cccnc2)cc1[N+](=O)[O-]	none
Cc1cccc(-c2nc(NCCCN(C)C)c3ccccc3n2)c1	Pf growth 48h inconclusive, Cycloheximide cs 14.0
COc1ccc(C(=O)N2CCC(n3nccc3NC(=O)C3CC3)CC2)cc1F	Pf growth 48h inconclusive
CSc1sc(C(=O)NCC2CC2)cc1S(=O)(=O)C(C)C	Pf growth 48h 2.3µM
Oc1ccc(/C=N/N(Cc2ccccc2)c2ccccc2)c(O)c1O	Pf growth 48h inconclusive, Pf growth 96h inconclusive
O=C1CC(C(=O)Nc2ccc(Br)cc2)C2(CCCC2)O1 (stereo not given)	none
CCOCCCNC(=S)NC1CC2CCC(C1)N2Cc1ccccc1 (stereo not given)	Pf growth 96h inconclusive
Cc1ccc(C)c(CN2CCC(CNC(=O)Nc3ccc(C)c(C)c3)CC2)c1	Pf growth 48h 4.15µM
Cc1ccccc1CSc1nc(C(C)(C)C)cc(=O)[nH]1	none
Cc1ccc(C(=O)CC(Nc2ccc(F)cc2)c2ccccc2)cc1 (stereo not given)	Pf growth 96h inconclusive
C=CCn1c(O)c(/C(C)=N/N2CCCCC2)c(=O)[nH]c1=O	Shiga toxin inh 75
CN1CCN(C(=O)c2cccc(S(=O)(=O)N3CCCC3)c2)CC1	none (no result: Shiga toxin inh, LmPK inh, Cycloheximide cs)
COc1ccc(-[n+]2c(-c3ccccc3)cc(-c3ccc(C)cc3)cc2-c2ccccc2)cc1	Pf growth 48h 0.928µM
CCCNC(=O)OC[C@H]1O[C@H](CCO/N=C(\C)CCN2CCc3nc(-c4ccccc4)c(-c4ccccc4)cc3C2)C=C[C@@H]1Oc1ccc(OC)cc1	Pf growth 48h 5.9µM, Pf growth 96h 4.7µM
O=C(CCc1nc(-c2ccccc2F)no1)NC1CCCCC1	Cycloheximide cs 8.6 (no result: Pf growth 96h)
Cc1cnc(C(=O)Nc2cccc(-c3nnc4n3CCCCC4)c2)cn1	Pf growth 96h inconclusive
Cc1ccc(S(=O)(=O)N(C)C)cc1NC(=O)COC(=O)c1ccc2ccccc2n1	none (no result: Shiga toxin inh, LmPK inh, Cycloheximide cs)
COc1ccc(NC(=O)CSc2nccn2Cc2ccco2)cc1OC	Shiga toxin inh 36, Cycloheximide cs 27
CCOc1nc(-c2ccc(Cl)cc2)nc2ccccc12	none
Cc1ccc(-c2nc(N(C)C3CCN(C)CC3)c3ccccc3n2)cc1	Pf growth 96h 6.57µM (no result: Pf growth 48h)
CCc1nnc(NC(=O)CSc2nc(-c3ccccc3)cc(-c3ccc(F)cc3)c2C#N)s1	none
O=C(Cn1ncc2c([nH]c3ccccc32)c1=O)NCCc1ccccc1	none
COc1ccc(C(=O)/C=C/c2ccc(OC)c(Cn3nnc4ccccc43)c2)cc1	Pf growth 48h inconclusive, Pf growth 96h 0.104µM
CCNC(=S)N1N=C2c3ccccc3CCC2C1c1ccc(F)cc1 (stereo not given)	Pf growth 48h 7.38µM, Pf growth 96h 2.62µM
COc1ccccc1C1CCCN1Cc1nc(-c2ccc(C)s2)oc1C (stereo not given)	Pf growth 48h 4.65µM
COc1ccc(C(=O)Nc2nc3ccc(S(C)(=O)=O)cc3s2)cc1	none
COc1ccc(NC(=O)c2sc3nc(C)nc(N4CCN(c5ccccn5)CC4)c3c2C)cc1Cl	Pf growth 48h 1.85µM
Cc1c(CC(=O)NCC(C)C)c(=O)oc2cc3c(cc12)CCC(C)(C)O3	Pf growth 48h inconclusive, Shiga toxin inh 40.6, Cycloheximide cs 23.0
Cc1cc(Cl)ccc1NC(=O)CCC(=O)N/N=C/c1cc([N+](=O)[O-])ccc1O	Pf growth 48h inconclusive, Pf growth 96h inconclusive
O=C(NNc1c([N+](=O)[O-])cc(C(F)(F)F)cc1[N+](=O)[O-])c1ccco1	none
COc1ccc(/C=C/c2ccccc2)cc1C1C2C=CCCC2(C)C(=O)N1Cc1ccccc1 (stereo not given)	Shiga toxin inh 115, Cycloheximide cs 49 (no result: Pf growth 48h, Pf growth 96h, LmPK inh)
C/C(=C\c1ccccc1)C(=O)Nc1cc(C)on1	Pf growth 48h inconclusive, Shiga toxin inh 98, Cycloheximide cs 40 (no result: Pf growth 96h)
COc1ccc2cc3[n+](cc2c1OC)CCc1cc2c(cc1-3)OCO2	Pf growth 48h 0.233µM, Pf growth 96h 0.147µM
COc1ccc(-c2ccnc3nc(N4CCN(c5ccccc5)CC4)nn23)cc1	Pf growth 48h inconclusive, Pf growth 96h 9.3µM
C/C(=N/OC(=O)c1ccccc1Br)c1ccc(C)cc1	Shiga toxin inh 139, Cycloheximide cs 66
CCCCN(CC)C(=O)C1CCC(CNS(=O)(=O)c2cccc3nsnc23)CC1 (stereo not given)	Pf growth 96h inconclusive
